{"source": "the supplement of paper PMC11417369", "note": "Whole data set: some 25,000 sequences, median “ln(normalized median fluorescence intensity)” near 9.7, cut for the highest 2% near 11. Only a selection was taken, and the highest values are over-represented in it overall.", "data": [{"tested_on": "PfAP2-HC AP2 domain (GST-tagged)", "test": "gcPBM binding intensity (ln(normalized median fluorescence intensity)); higher = stronger DNA binding", "method_in_brief": "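Binding intensity is the highest Masliner-normalised natural-log median intensity over replicate spots in either probe orientation. To obtain it, GST-tagged P. falciparum DNA-binding domains made in E. coli were incubated for 1 h on an Agilent 4 × 180k array of primer-extended double-stranded 36-bp intergenic genomic probes plus negative controls. Detection used Alexa488 anti-GST antibody with scanning at 488 nm.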", "values": [{"sequence": "CAATATAAAAAACACACACACAAACATATATTTATA [CACACA_site3703]", "gcPBM binding intensity (ln)": 10.5}, {"sequence": "ATATAAGAAAAGCACACACACACAAAAAAAAAAAAA [CACACA_site2827]", "gcPBM binding intensity (ln)": 11.1}, {"sequence": "TCATTTCACGGACACACACACACAATATATTTCCTT [CACACA_site6023]", "gcPBM binding intensity (ln)": 10.9}, {"sequence": "TGTTAATTATAAATTTGTACTTATTTTTACAAAATA [XGTACX_site6598]", "gcPBM binding intensity (ln)": 9.48}, {"sequence": "TATAAATACAGATACACACACACACCGATATATATA [CACACA_site5271]", "gcPBM binding intensity (ln)": 10.4}, {"sequence": "TAAAGGCAAACAAACACACACACATATATACATATA [CACACA_site2123]", "gcPBM binding intensity (ln)": 11.1}, {"sequence": "TAATAATCCACAAGCACACACACACCCATATATATA [CACACA_site1267]", "gcPBM binding intensity (ln)": 10.8}, {"sequence": "GTATGTATAATATACACACTCACAAGCATTCAAATA [CACACA_site267]", "gcPBM binding intensity (ln)": 9.76}, {"sequence": "AATATAGATACATATACACACACACCCATACATATA [CACACA_site9137]", "gcPBM binding intensity (ln)": 10.6}, {"sequence": "TAACTTAAATAATACATACACACATGTACATACAGA [CACACA_site1594]", "gcPBM binding intensity (ln)": 10.2}, {"sequence": "ATAAACAGATCATATACATGCATATATGTAGAATAA [TGCATGCA_site157]", "gcPBM binding intensity (ln)": 9.82}, {"sequence": "ATGATGTGCTTTAAAAGTACTTAAGTTATATTCTTT [XGTACX_site7127]", "gcPBM binding intensity (ln)": 9.7}, {"sequence": "CATATATACCTATATACACACATATAGATTTATATA [CACACA_site6451]", "gcPBM binding intensity (ln)": 9.78}, {"sequence": "TATATATATTTATGCACACAAAATATATTATATAAT [CACACA_site5955]", "gcPBM binding intensity (ln)": 9.67}, {"sequence": "AAATATGTCAAATATACACACATAATAAATATAATA [CACACA_site2310]", "gcPBM binding intensity (ln)": 9.99}, {"sequence": "TACAAACACCCATATACACACAAAAAAAAAATAAAA [CACACA_site5421]", "gcPBM binding intensity (ln)": 9.94}, {"sequence": "AGCACAGACGGACACACACACATATATATATATATA [CACACA_site4341]", "gcPBM binding intensity (ln)": 10.8}, {"sequence": "ATAAAAAAAGGACACACACACATATATTTATTTATA [CACACA_site7438]", "gcPBM binding intensity (ln)": 10.5}, {"sequence": "AACATATACACGAACACACACACATATAAATAAATA [CACACA_site6380]", "gcPBM binding intensity (ln)": 10.4}, {"sequence": "ATATATACAAGTATTTTTTTTTCAAACATTATTTTT [CACACA_negctrl_site1808]", "gcPBM binding intensity (ln)": 9.68}, {"sequence": "AAAAAAGTTGTATTTGCACACATAAAAAAAAGATAT [CACACA_site3839]", "gcPBM binding intensity (ln)": 9.93}, {"sequence": "AATAATAGAAGCACCCACCCACCACCACCCACACAT [CACACA_negctrl_site1033]", "gcPBM binding intensity (ln)": 10.9}, {"sequence": "TTTCGTCATTTTGTTTTTAATTCTACAATTTAGTTA [XGTACX_negctrl_site286]", "gcPBM binding intensity (ln)": 9.66}, {"sequence": "AAAAAAAAAAAGCACACACACATATGAGTATATATA [CACACA_site4683]", "gcPBM binding intensity (ln)": 10.3}, {"sequence": "TATAAATATGTATATGCATGTGGAATATATAATTAA [TGCATGCA_site226]", "gcPBM binding intensity (ln)": 9.69}, {"sequence": "TACACGCTAAAATACACACACACACCCACATATATA [CACACA_site4153]", "gcPBM binding intensity (ln)": 10.6}, {"sequence": "AGAGATATAAGAAAAGCACACACACCCAAAAAAAAA [CACACA_site8917]", "gcPBM binding intensity (ln)": 10.5}, {"sequence": "ATGTGTTTCTTCAATTGTACTAAAAGGTATATATTG [XGTACX_site4608]", "gcPBM binding intensity (ln)": 9.63}, {"sequence": "TTCATATATTTTAAAGCATGCATTCATCTTATAGTT [TGCATGCA_site800]", "gcPBM binding intensity (ln)": 9.71}, {"sequence": "ATAATCCTTAGACACACACACACACGAATAAATAAA [CACACA_site6364]", "gcPBM binding intensity (ln)": 11.3}, {"sequence": "AAAAAAAAAAAAAACACACACACAAGAGTATATAAA [CACACA_site6580]", "gcPBM binding intensity (ln)": 11.1}, {"sequence": "ATATATTTTTAGCACAGTACAATATAATTAAATATA [XGTACX_site6779]", "gcPBM binding intensity (ln)": 9.62}, {"sequence": "AATATATAGAGAGATATGCACACTGTATGAATGCAC [CACACA_site2677]", "gcPBM binding intensity (ln)": 9.78}, {"sequence": "TATATATATAAATACACACACACACCGATATATATA [CACACA_site5408]", "gcPBM binding intensity (ln)": 10.5}, {"sequence": "TAAAACAGAATGAGGAGTACAAAAAGAAGAAAAGGG [XGTACX_site1246]", "gcPBM binding intensity (ln)": 9.83}, {"sequence": "TTAAAGCACCCATGCACACACACAAAGGAAAAGAAA [CACACA_site233]", "gcPBM binding intensity (ln)": 10.2}, {"sequence": "TATGTGAATATAATCACACACAATACGGAAAGAGAC [CACACA_site7311]", "gcPBM binding intensity (ln)": 11.2}, {"sequence": "TACATATTACTATTCAGTACATATTTTTTTTTCATT [XGTACX_site7468]", "gcPBM binding intensity (ln)": 9.81}, {"sequence": "GGTACATACAAACACACACACAAAAAAAAAAAAATA [CACACA_site1577]", "gcPBM binding intensity (ln)": 10.3}, {"sequence": "AAAGAAAAAAAAAACACACACACACGCATTCAATAT [CACACA_site6169]", "gcPBM binding intensity (ln)": 10.7}, {"sequence": "AATGGTAATCCACATACACACACACCGACACATATA [CACACA_site8876]", "gcPBM binding intensity (ln)": 11.1}, {"sequence": "AGAAAGAAAGAATACACACACACATATATAAATATC [CACACA_site7716]", "gcPBM binding intensity (ln)": 10.4}, {"sequence": "TGGTAATACACATACACACACACATACACATATATA [CACACA_site7312]", "gcPBM binding intensity (ln)": 11.4}, {"sequence": "ACACAAAAAATAAAAATATATATATATTATATATAT [CACACA_negctrl_site1489]", "gcPBM binding intensity (ln)": 9.75}, {"sequence": "TATACAGATGGACACACACACATATATATATATATA [CACACA_site5272]", "gcPBM binding intensity (ln)": 11}, {"sequence": "GATATATATTAATATACACACACACCGATATATATA [CACACA_site8462]", "gcPBM binding intensity (ln)": 10.2}, {"sequence": "TTATTCTTTTAATATACACACTTTGTCTTTTCGCGC [CACACA_site5525]", "gcPBM binding intensity (ln)": 9.9}, {"sequence": "AAAACATACCTATATACACACATATAAATATAAATA [CACACA_site6956]", "gcPBM binding intensity (ln)": 10.1}, {"sequence": "TATACCTATAGACACACACACATAAATAGATATATA [CACACA_site6748]", "gcPBM binding intensity (ln)": 11.1}, {"sequence": "TATATACACAGACACACACACACATACACGCACATA [CACACA_site6909]", "gcPBM binding intensity (ln)": 10.5}, {"sequence": "ATTATGCACCAACACACACACACACTCCTAAAAAAT [CACACA_site8822]", "gcPBM binding intensity (ln)": 11}, {"sequence": "ACCTATTTCAAACACACACACACACCCACAAACATA [CACACA_site977]", "gcPBM binding intensity (ln)": 10.9}, {"sequence": "CATAAATTAAAACACACACACACAAAAAAAAAAAAA [CACACA_site2262]", "gcPBM binding intensity (ln)": 11.6}, {"sequence": "TATACAAGTATATAGGTGCATATATAAGTATATATT [GTGCAC_site9994]", "gcPBM binding intensity (ln)": 9.69}, {"sequence": "TAAATTTATAGACACACACACATATAAATAAATATA [CACACA_site6530]", "gcPBM binding intensity (ln)": 10.8}, {"sequence": "CATATATAACAATTCTCACACATAAAAAAAAAAAAT [CACACA_site4564]", "gcPBM binding intensity (ln)": 9.76}, {"sequence": "TACATACAGAAACACACACACACATATATATATATA [CACACA_site2919]", "gcPBM binding intensity (ln)": 11.1}, {"sequence": "TCATATATTCAAAAATTTAAAGTTAATAAAACTTGA [CACACA_negctrl_site1546]", "gcPBM binding intensity (ln)": 9.06}, {"sequence": "CTAAGAAAAAATAAAGCACACAAATATTTTAAAAAC [CACACA_site9094]", "gcPBM binding intensity (ln)": 9.93}, {"sequence": "ATAATGAAAAGGAACATACACACCCCATATAAATAT [CACACA_site3442]", "gcPBM binding intensity (ln)": 10.3}]}]}
